Many of the other results were omitted from the sample, so hits are more common in it than they were.
HIV RNase H inh-1 – inhibitors of HIV-1 reverse transcriptase RNase H; P04585; RT-RNase H RNA/DNA duplex cleavage, fluorescence; inhibition, % at 10 µM; hit rate 1.9% among 65,000; AID 565; in the data active = inhibition above about 50%
RmlC RmlD mix – RmlC/RmlD inhibition, mixture screen | RmlC/RmlD coupled enzyme inhibition, 384-well mixture HTS | inhibition, % at 5.5 µM | hit rate 0.39% among 110,000; in the data active = inhibition above about 30%, passing the limit was not always enough; inconclusive = no clear call, values can overlap the other calls
HIV RNase H inh-2 – confirmation of HIV-1 reverse transcriptase RNase H inhibitors. hit rate 39% among 1,000. Recombinant RT RNase H, fluorescent RNA/DNA duplex cleavage. shares compounds with HIV RNase H inh-1. inhibition, % at 10 µM; in the data active = inhibition above about 48%; inconclusive = no clear call, values can overlap the other calls
An asterisk follows results filed as active; ? = inconclusive; . = not tested or not shown.

SMILES	HIV RNase H inh-1	RmlC RmlD mix	HIV RNase H inh-2
COc1ccc2nc3oc(C(=O)N4CCN(c5cccc(Cl)c5)CC4)cc3cc2c1	-19.6	5.2	.
CCCOc1ccc(C(=O)Nn2c(C)nc3ccccc3c2=O)cc1	72.1*	11.5	-5.1
COC(=O)c1sc(NC(=O)CSc2nnnn2-c2ccc(C)cc2C)nc1C	63.8*	6.7	8.6
Cn1cc(Br)c(C(=O)NC2CCCCC2)n1	-1.2	6.4	.
CCOc1ccc(-c2nnc3ccc(SCC(=O)N4CCN(c5ccccc5)CC4)nn23)cc1	-25.2	.	.
CCC(C)n1ncn(-c2ccc(N3CCN(c4ccc(OCC5COC(Cn6cncn6)(c6ccc(Cl)cc6Cl)O5)cc4)CC3)cc2)c1=O (stereo unspecified)	72.7*	57.4	37.0
CCCNC(=O)c1c(NC(=O)C2COc3ccccc3O2)sc2c1CCCC2 (stereo unspecified)	.	7.3	.
COC(=O)C(C)Sc1nc2c(c(=O)n(C)c(=O)n2C)n1CCC(C)C (stereo unspecified)	3.7	.	.
Nc1c(S(=O)(=O)c2cccs2)c2nc3ccccc3nc2n1Cc1cccs1	4.4	12.8	.
CC1CCc2cc(F)cc3c(O)c(C(=O)Nc4cnccn4)c(=O)n1c23 (stereo unspecified)	-2.3	.	.
Cc1cccc(N2CCN(C(=O)Cn3sc4nc(C)cc(C)c4c3=O)CC2C)c1 (stereo unspecified)	93.4*	-2.8	56.0*
CCC(C)c1ccc(NC(=O)COC(=O)C2=COCCO2)cc1 (stereo unspecified)	.	-5.5	.
N#Cc1c(NC(=O)c2ccncc2)sc2c1CCC2	63.6*	15.0	24.9
CN(Cc1ccccc1)C1CC(=O)N(c2ccc(C(=O)O)cc2)C1=O (stereo unspecified)	77.2*	3.9	-5.5
CCN(CC)c1ccc(N=Cc2c(O)n(CCC3=CCCCC3)c(=O)[nH]c2=O)cc1	17.5	2.5	.
Cc1c(NC(=O)OCCNC(=O)Nc2ccccc2)sc(=S)n1C	-1.3	9.0	.
COc1ccc(OC)c(C2CC(=O)N3CN(c4ccccc4F)CSC3=C2C#N)c1 (stereo unspecified)	26.9	5.2	.
Cc1ccc(C)c(/C(O)=C2\C(=O)C(=O)N(CCCN(C)C)C2c2cccnc2)c1 (stereo unspecified)	-8.4	.	.
CC(C)Cc1cc(C(=O)Nc2sc3c(c2C#N)CCCC3)no1	65.1*	10.2	68.3*
C=CCc1c(C)[nH]c(=S)c(C#N)c1C	77.2*	-12.6	59.4*
CCOC(=O)CSc1nc2ccccc2c(=O)n1-c1ccc(C(=O)NCCOC)cc1	.	-8.6	.
COc1ccc(-c2cc3nc4n(c(=O)c3s2)CCOC4)cc1	-2.7	.	.
Cc1cccc2sc(NC(=O)C3CCCO3)nc12 (stereo unspecified)	-15.2	8.4	.
CCC1(CC)C(=O)C2=C3C1[C@H](C(=O)OC)C=C(C(=O)OC)C[C@H]3n1c(=O)n(-c3ccccc3)c(=O)n1[C@H]2C (stereo partly specified)	.	2.8	.
COc1ccc(-c2nnn(CC(=O)NCCc3c[nH]c4ccccc34)n2)cc1OC	.	-9.1	.
SMILES	HIV RNase H inh-1	RmlC RmlD mix	HIV RNase H inh-2
CCNC(=O)CSc1ncnc2sccc12	.	-4.3	.
COC(=O)[C@H]1C[C@@H]1[C@H](NC(=O)c1ccccc1)c1ccccc1	.	3.4	.
COc1cc(OC)cc(C(=O)Nc2ccc(-c3nc4ccccc4o3)cc2)c1	-2.7	-12.5	.
CCn1c(SCC(=O)Nc2ccc3c(c2)OCCO3)nnc1-c1ccco1	-1.1	-14.0	.
CCCN1C[C@H](CSC)C[C@@H]2c3cccc4[nH]cc(c34)C[C@H]21	.	-13.6	.
COc1ccccc1-c1coc2c(CN3CCN(C)CC3)c(O)ccc2c1=O	-6.3	15.7	.
CSc1nc(-c2ccco2)nn1C(=O)c1ccco1	6.2	9.6	.
CCOCCCn1c(C)nc2c(c1=O)c1nc3ccccc3nc1n2CCC1=CCCCC1	-25.4	.	.
COc1cc(NS(=O)(=O)c2ccc(NC(=O)CSC3=NCCS3)cc2)nc(OC)n1	54.4*	.	45.1
O=c1[nH]nc(Sc2ncnc3sccc23)n1CCc1ccccc1	10.6	.	.
Cc1cccc(NC(=O)CSc2nc(N)c(NC(=O)c3cccs3)c(=O)[nH]2)c1C	.	-4.7	.
COC(=O)N(c1ccccc1)P1(=S)OCCO1	90.2*	66.0	53.8*
CCCNC(=O)c1ccccc1NC(=O)CN(c1ccccc1OCC)S(C)(=O)=O	-1.0	9.4	.
COC(=O)C1=C(C)N(CCCC(=O)O)C(=O)NC1c1cccc(Cl)c1Cl (stereo unspecified)	.	6.8	.
COc1ccc(C(c2nnnn2C2CCCC2)N2CCc3ccccc3C2)cc1OC (stereo unspecified)	-4.5	-13.1	.
Cc1cc(C)c2c(=O)n(CC(=O)N3CCC(Cc4ccccc4)CC3)sc2n1	78.6*	.	10.4
CCn1c(SCC(=O)Nc2ccc3c(c2)oc2ccccc23)nnc1-c1ccc(N)cc1	.	-1.2	.
Cc1cc(C)cc(OCC(=O)Nc2nonc2NC(=O)COc2cc(C)cc(C)c2)c1	78.1*	-3.2	66.6*
Cc1ccc(-c2ccc(=O)n(CC(=O)N3CCN(c4cccc(C)c4)C(C)C3)n2)cc1 (stereo unspecified)	-22.6	-1.8	.
O=[N+]([O-])c1ccc(-c2cc(-c3ccncc3)nc3ccc4ccccc4c23)cc1	.	-2.4	.
CCOC(=O)C(Oc1ccc(=O)n(-c2ccccc2)n1)C(C)=O (stereo unspecified)	2.8	-65.4	.
CCn1c(=O)cc(SCC(=O)NCCCN2CCN(c3ccc(F)cc3)CC2)c2ccccc21	66.2*	3.7	37.8
COc1cc(-c2nnc3sc(-c4cccnc4)nn23)cc(OC)c1OC	76.2*	.	93.4*
COc1cc(-c2nn3c(-c4ccccn4)nnc3s2)cc(OC)c1OC	-11.0	-5.2	.
Cc1nc(C)c(C(=O)Nc2nc3c(C)cccc3s2)o1	86.4*	-29.5	68.0*
SMILES	HIV RNase H inh-1	RmlC RmlD mix	HIV RNase H inh-2
C=CCSc1nc2c(c(=O)[nH]c(=O)n2C)n1C/C=C(/C)Cl	-15.7	-5.7	.
COc1ccc(-c2cc(C(=O)Nc3cnn(Cc4ccccc4C)c3)no2)cc1OC	86.5*	16.8	17.4
O=C(Nc1ccc(N2CCOCC2)cc1)Nc1ccc(Cl)c(Cl)c1	.	-20.3	.
Cc1cc(C)n2c(SC/C(O)=C(\C#N)c3nc4ccccc4[nH]3)nnc2n1	83.0*	-0.5	?
COC(=O)c1ccccc1NC(=O)CSCC(=O)Nc1ccc(F)cc1	.	5.7	.
CN(c1ccc(C(=O)Nc2ccccc2C(F)(F)F)cc1)S(C)(=O)=O	-7.5	-2.3	.
COc1ccc(-c2cc(=O)oc3c(C)c(O)c(CN(C)C)cc23)cc1	-25.6	-3.2	.
COCCSc1ccccc1C(=O)Nc1cc(C)on1	80.3*	-3.0	63.5*
COC(=O)Cc1c(C)c2ccc(OCC(C)=O)c(C)c2oc1=O	-1.2	8.1	.
O=C(Nc1ccc2c(c1)oc1ccccc12)c1ccc2c(c1)OCO2	27.0	-5.9	.
COc1[nH]c(/N=C/c2ccccc2)c(C#N)c1C#N	53.2*	-3.9	4.8
O=C(/C=N/O)NCCN1CCCCC1	71.5*	-0.6	23.2
CC(=O)OCCOc1nc(N(C)C)nc(N(C)C)n1	-16.7	10.1	.
O=C1NC(c2cccnc2)Nc2sc3c(c21)CCCC3 (stereo unspecified)	.	-3.6	.
CCCS(=O)(=O)c1c(S(=O)(=O)CCC)c2c3ccccc3ccn2c1C(N)=O	2.9	-5.2	.
Cc1c(NC(=O)c2ccc3c(c2)OCO3)cccc1-c1nc2ccccc2o1	3.5	-2.2	.
CCCn1nnc(NC(=O)COc2ccc(C3CCCCC3)cc2)n1	0.5	3.5	.
Cc1noc(C(=O)Nc2sc3c(c2C#N)CCC3)c1Cl	66.6*	10.4	8.9
CCn1c(SCC(=O)Nc2ccc3c(c2)c2ccccc2n3CC)nnc1-c1ccco1	100.2*	.	10.9
O=C(CSc1nnnn1-c1ccccc1)Nc1nsc(-c2ccc(Cl)cc2)n1	65.4*	5.5	58.2*
CC(=O)C(C(C)=O)c1c(Cl)c(O)c(O)c2c(C(=O)c3ccccc3)coc12	100.3*	4.0	63.9*
O=C(NCCN1CCOCC1)c1ccc2c(c1)N(Cc1ccccc1)CCS2	-1.1	17.7	.

Bioassay records (PubChem)
